Hit rate of the full screen: of about 2,200 compounds, about 530 (24%) were called active.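 The calls were made as follows: active = inhibition above a set limit at one or more concentrations of the dose series; inactive = inhibition under that limit at every dose.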 Not all results are given here. Measured potencies and affinities stand elsewhere.
Assay: S. Typhimurium nonspecific reporter signal inhibition – Salmonella Typhimurium, GFP fluorescence, counter-screen for PhoP regulon inhibitor project, dose response (AID 2401);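 also: S. typhimurium with Mg-insensitive nmpC-GFP reporter grown at 10 µM Mg2+; drop in reporter fluorescence reflects general culture growth inhibition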
Conditions: 4 h; series mostly up to 150 µM; inhibition: at the top concentration

Structure (SMILES) | inhibition
c1ccc(Nc2nc3ccccc3[nH]2)nc1 | -16.9% (inactive)
CC(=O)Nc1cccc(-c2csc(Nc3ccccn3)n2)c1 | 12.4% (inactive)
Clc1ccc(Cn2ncc3c(NCc4ccco4)ncnc32)c(Cl)c1 | -19.8% (inactive)
Cc1nc2cc(NC(=O)N3CCN(c4ccccn4)CC3)ccc2o1 | -9.97% (inactive)
CC(C)N(Cc1nc(-c2ccccc2)no1)C(=O)CN(C)S(=O)(=O)c1ccccc1 | -27.9% (inactive)
COc1ccccc1NCCC(=O)OCC(=O)NC1CCCCCC1 | 1.86% (inactive)
Cc1ccc(NC(=O)CO/N=C(\N)c2nonc2N)cc1 | -22.7% (inactive)
O=c1cc(CSc2nc(NCc3ccccc3)c3ccccc3n2)nc2ccc(Cl)cn12 | -29.7% (inactive)
N/C(=N\OC(=O)N1c2ccccc2Sc2ccccc21)c1ccccc1 | 3.91% (inactive)
Cc1cc(C)cc(OC(=O)CS(=O)c2ccc(C(F)(F)F)cc2[N+](=O)[O-])c1 (centres undefined) | -12.9% (inactive)
CCCOc1ccc(/C=N/O)cc1 | -22.8% (inactive)
C=C(C)C1Cc2cc3ccc(=O)oc3cc2O1 (centres undefined) | -20.6% (inactive)
CCOc1cc(C2Nc3cccc4cccc(c34)N2)ccc1O | 14.6% (inactive)
COC(=O)CCC(=O)Nc1ccc(OC)cc1 | -5.35% (inactive)
CC(=O)N/N=C/c1ccc(OCCOc2ccc(Br)cc2)cc1 | -12.3% (inactive)
COc1cccc(-n2c(SCc3cc(=O)oc4cc(O)c(O)cc34)nc3ccccc3c2=O)c1 | 13.4% (inactive)
O=C(Cn1cnc2scc(-c3ccccc3)c2c1=O)N1CCOCC1 | -6.08% (inactive)
COc1ccccc1Nc1nc(-c2c(C)[nH]c3ccccc23)cs1 | 32.7% (inactive)
N#Cc1c(N)n[nH]c1-c1cc2c([nH]1)CCCC2 | -26.1% (inactive)
Cc1ccc(CNC(=O)Nc2cccs2)cc1 | -6.52% (inactive)
CCc1cccc2c(C#N)cn(CC(=O)NCCOC)c12 | -28.3% (inactive)
Cc1nc(N2CCN(Cc3ccccc3)CC2)nc2c1C(=O)CC(C)C2 (centres undefined) | -10% (inactive)
Cc1cc(C)n(-c2ccc(C(=O)OCC(=O)Nc3ccc([N+](=O)[O-])cc3)cc2)n1 | -6.55% (inactive)

Structure (SMILES) | inhibition
O=C(OCCN1C(=O)c2ccccc2C1=O)c1ccc(S(=O)(=O)N2CCCCCC2)cc1 | 6.73% (inactive)
COc1ccc(/C=C2\CN(Cc3ccccc3)C/C(=C\c3ccc(OC)cc3)C2=O)cc1 | 2.16% (inactive)
N/C(=N\OC(=O)Nc1ccc(Cl)cc1)c1ncc(C(F)(F)F)cc1Cl | -13.7% (inactive)
COc1cccc(C=NCC(C)N=Cc2cccc(OC)c2O)c1O (centres undefined) | 6.34% (inactive)
Cn1c(CO)cnc1SCc1ccc([N+](=O)[O-])cc1 | -31.8% (inactive)
Cc1nn(-c2ccccc2)c2sc(-c3n[nH]c(=S)o3)cc12 | -18% (inactive)
COc1ccc(C(=O)NC(=S)NCc2ccc(-c3nc4ccccc4o3)cc2)cc1OC | -29.8% (inactive)
O=C1NC(c2ccc3c(c2)OCO3)Oc2ccccc21 (centres undefined) | -11.5% (inactive)
O=C(O)CCC(=O)NCC1OCCc2ccccc21 (centres undefined) | -11.9% (inactive)
C=CCNc1nnc(Cl)c2ccccc12 | -3.69% (inactive)
CCCCCCCCOC(=O)C1=C(C)Nc2nnnn2C1c1cccs1 (centres undefined) | 6.8% (inactive)
CCOC(=O)c1c(/N=C/c2ccc(O)cc2O)sc2c1CCC2 | 9.86% (inactive)
O=C(c1ccc(Cl)cc1Cl)C1(n2cncn2)Oc2ccccc2C1O (centres undefined) | 20.3% (inactive)
O=C(CCN1CCN(c2ccc(F)cc2)CC1)Nc1ccccc1F | -8.75% (inactive)
Cc1sc(NC(=O)c2ccco2)c(CN2CCN(c3ccc(F)cc3)CC2)c1C | 9.11% (inactive)
CCOC(=O)c1cc2sc(C)cc2n1CC(=O)NCc1ccc(F)cc1 | -16.9% (inactive)
CC(C(=O)Nc1cc([N+](=O)[O-])ccc1Cl)N1CCN(c2ccccc2O)CC1 (centres undefined) | -10.1% (inactive)
CC(C)NC(=O)/C(=N\O)c1ccccc1 | -6.42% (inactive)
CCOC(=O)C(/C=C(\C#N)C(=O)OCC)=C(/N)N1CCN(c2c(C)cccc2C)CC1 | -4.43% (inactive)
O=S(=O)(Nc1cc(Sc2ncn[nH]2)c(O)c2ccccc12)c1ccccc1 | 19.9% (inactive)
O=[N+]([O-])c1ccc(NCCCNS(=O)(=O)c2ccccc2)c(Cl)c1 | -16.6% (inactive)
Nc1c(-c2ccccc2)cnn1-c1cccc([N+](=O)[O-])c1 | -14.3% (inactive)
CCC(Sc1ncccc1C(=O)OC(C)C)C(=O)N1CCOCC1 (centres undefined) | -11.1% (inactive)

Structure (SMILES) | inhibition
Cc1ccc(C)n1-c1cc(S(=O)(=O)N2CCOCC2)ccc1N1CCCC1 | -26.3% (inactive)
Cc1cc(Nc2ccccc2F)n2ncnc2n1 | -16.8% (inactive)
N#Cc1ccc(CSc2nnc(-c3ccncc3)n2CCc2ccccc2)cc1 | -14.9% (inactive)
C/C(=N\NC(=O)c1ccccc1)c1ccc2c(c1)OCO2 | 7.65% (inactive)
O=C(NN=C1CCN(Cc2ccccc2)CC1)c1cc2ccccc2cc1O | 22.1% (inactive)
CN(C(=S)Nc1ccc(Oc2ccccc2)cc1)c1ccc(O)cc1 | -25.9% (inactive)
CC(C)Cn1c(-c2ccccc2)nc2ccccc2c1=O | 15% (inactive)
COC(=O)c1c(C(=O)OC)c(-c2cccc(C)c2)n2c1CS(=O)(=O)C2 | -17.4% (inactive)
NC(=NCCc1c[nH]c2ccccc12)NC(=O)c1ccc(F)cc1 | 11% (inactive)
CC1CCN(c2ccc(NC(=S)NC(=O)c3ccc(-c4cccc([N+](=O)[O-])c4)o3)cc2)CC1 | -4.01% (inactive)
CCOc1ccc(-c2noc(CCCC(N)=O)n2)cc1OC | -19.5% (inactive)
O=C(CNC(=O)c1ccco1)OCC(=O)c1ccc2c(c1)CCCC2 | 6.89% (inactive)
C/C(=N\n1nnnc1Nc1ccccc1)c1ccc(N)cc1 | -25.1% (inactive)
COc1ccc(NC(=O)CSc2nc(C)cs2)cc1OC | -40.4% (inactive)
c1ccc(CCNc2nc3ccccc3s2)cc1 | 2.79% (inactive)
Cc1cc(NC(=O)c2cnn3cccnc23)no1 | 18.4% (inactive)
COc1ccc(-c2ccc(-c3noc(-c4cccs4)n3)c(OC)n2)cc1 | 18.1% (inactive)
COc1ccc(NC(C)C(=O)Nc2ccc(C(C)(C)C)cc2)cc1Cl (centres undefined) | -15.3% (inactive)
CC1CCCCN1CCNS(=O)(=O)c1ccc2c(c1)oc(=O)n2C (centres undefined) | -11.4% (inactive)
Cc1ccccc1-n1nnnc1Sc1nnnn1-c1ccccc1 | -1.79% (inactive)
C=CCn1c(SCc2c(C(=O)OC)sc(N)c2C(=O)OC)nnc1-c1ccc(Cl)cc1 | -13.2% (inactive)
CSCCC(NC(=O)c1cccc(C)c1)C(=O)OCC(=O)NC(=O)c1cccn1C (centres undefined) | 2.31% (inactive)
COc1ccc(-c2cc(C(=O)O)[nH]n2)cc1OC | -13.4% (inactive)

Structure (SMILES) | inhibition
O=C(O)CCc1nn2c3ccccc3n(CC(=O)c3ccccc3)c2nc1=O | -11% (inactive)
COc1ccccc1/C=C1\CCCC2=C1Nc1nnnn1C2c1ccccc1OC (centres undefined) | 29.8% (inactive)
CCN(CC(=O)N1CCN(Cc2ccccc2)CC1)S(=O)(=O)c1ccc(F)cc1 | -13.4% (inactive)
S=C(Nc1cccc(Cl)c1)Nc1cccc2cnccc12 | -44.4% (inactive)
S=C(NCc1cccnc1)Nc1ccc(Cl)cc1 | 15.7% (inactive)
CSC(=NS(=O)(=O)c1ccccc1)SC | 23.7% (inactive)
CCN(CC)c1ccc(/C=C(\C#N)C(=O)NCc2ccco2)cc1 | -62.5% (inactive)
CCOC(=O)C1=C(C)NC(=O)NC1c1c(OCC(=O)N2CCCCC2)ccc2ccccc12 (centres undefined) | -25.8% (inactive)
O=C(NCCSCc1ccccc1)c1ccc(F)cc1 | 3.46% (inactive)
CCOc1ccc(-c2nnc(NC(=O)CCCOc3cccc(C)c3)o2)cc1 | -5.93% (inactive)
COc1ccc(Br)cc1C(=O)NCc1cccnc1 | 13.7% (inactive)
C=CCNc1sc(C(=O)c2ccc(C)cc2)c(N)c1C#N | -15.5% (inactive)
Cc1ccc(C(=O)NCC(=O)OCC(=O)N2CCCc3ccccc32)cc1 | -6.03% (inactive)
CCC(OC(=O)C(NC(=O)c1ccccc1)c1ccccc1)C(=O)Nc1cc(C)on1 (centres undefined) | 10.2% (inactive)
COc1ccc(-c2nnc(SCC(=O)NCc3ccco3)o2)cc1 | -20.6% (inactive)
CCn1c(SCC(=O)N2CCCCC2)nc(O)cc1=O | -20.9% (inactive)
CC(=O)N1C(=O)C2(C(C#N)=C(N)Oc3c2c(C)nn3-c2ccccc2)c2ccccc21 (centres undefined) | 0.59% (inactive)
Oc1ccc(N2CCN(Cc3ccc(OCCCN4CCCCC4)cc3)CC2)cc1 | -15.5% (inactive)
O=C(COC(=O)/C=C/c1ccco1)Nc1cccc([N+](=O)[O-])c1 | -25.8% (inactive)
CCc1c(C)c2cc(Cl)c(O)c(CN(C)C)c2oc1=O | -22% (inactive)
Cc1[nH]c2ccccc2c1/C=N/Nc1ccc(F)cc1F | 10.1% (inactive)
COc1ccc(-c2[nH]ncc2/C=C(\C#N)C(=O)NC2CC2)cc1 | -31.2% (inactive)
N#Cc1nc(Cc2cccc3ccccc23)oc1NCCCN1CCOCC1 | 17.1% (inactive)

Structure (SMILES) | inhibition
CCCSc1ncc(Cl)c(C(=O)Nc2ccc(S(=O)(=O)N3CC(C)OC(C)C3)cc2)n1 (centres undefined) | -12.1% (inactive)
CCn1nc(C(=O)NCc2ccco2)c(Cl)c1Cl | -30.1% (inactive)
CCN(CC)Cc1c[nH]c2c(C(=O)OC)cccc12 | -12.2% (inactive)
Cc1ccccc1Cn1nc(C)c(NC(=O)c2noc3c2CCc2ccccc2-3)c1C | -14.1% (inactive)
c1nc(N2CCC3(CC2)OCCO3)c2c3c(sc2n1)CCCC3 | -10.8% (inactive)
COc1ccccc1Nc1nc(NCc2ccco2)c2ccccc2n1 | -22.9% (inactive)
COCCSc1ccccc1C(=O)NCC1CCCO1 (centres undefined) | -29.7% (inactive)
CCCOc1ccc(C2NC(=S)NC(c3ccccc3)=C2C(=O)Nc2ccc(C)cc2)cc1OC (centres undefined) | 4.38% (inactive)
N#Cc1nc(-c2cccs2)oc1NCCCN1CCOCC1 | 13.9% (inactive)
COc1ccc(C)cc1NC(=O)C(Sc1nnc(-c2ccncc2)n1-c1ccc(Cl)cc1)c1ccccc1 (centres undefined) | -2.56% (inactive)
COc1ccc(OC)c(/C=N/NC(=O)Cc2nc3ccccc3[nH]2)c1 | 7.93% (inactive)
Cc1ccc(/C=N/NC(=O)Cn2cnc3ccccc32)o1 | -30.2% (inactive)
C=CCn1c(SCCOc2ccc(OC)cc2)nnc1C(C)NC(=O)c1ccc(OC)cc1 (centres undefined) | -26.5% (inactive)
O=C(CSCc1nc2ccccc2[nH]1)Nc1ccc2ccccc2c1 | 17.2% (inactive)
CC(Cl)C(=O)NNc1cccc(Cl)n1 (centres undefined) | -22.7% (inactive)
O=S(=O)(c1ccc2c(c1)OCCO2)N1CCN(c2cccc(Cl)c2)CC1 | -27.1% (inactive)
O=C(CSc1ncn[nH]1)Nc1cccc2ccccc12 | -9.1% (inactive)
COc1ccc(Oc2ccccc2/C=N/O)cc1 | -16.1% (inactive)
CCCNC(=O)CN(C1CCCCC1)S(C)(=O)=O | 4.77% (inactive)
Cc1nnc(SC(C)C(=O)Nc2ccc(S(=O)(=O)N3CCCCCC3)cc2)s1 (centres undefined) | -20.9% (inactive)
O=S(=O)(/N=C(/Nc1cccc2ccccc12)c1ccccc1)c1cccs1 | -14.4% (inactive)
COc1ccc(-c2ccccc2)cc1NCc1ccccc1C | -21.2% (inactive)

From PubChem BioAssay AID2401 (Southern Research Specialized Biocontainment Screening …, 2010)
